# Source: PubChem BioAssay
# PTAP TSG101 blk: blocks PTAP/TSG101 interaction to inhibit HIV-1 budding; Q99816; Fluorescence polarization, FITC-PTAP peptide / Tsg101 binding; Potency, µM (series often up to 115 µM), inactives show at the highest dose activity change, negative = inhibition, hits mostly inhibitors; 340,000 tested, under 10 active; active = well fitted inhibition curve with a large enough effect in the main read-out, with a control signal flat, not every such curve was filed as active; inconclusive = small, poorly fitted or top-dose-only effect, or effect the other way, or a change in a side signal; inactive = no such curve, though single readings can be large or run the other way; also: % of control where 0% means no effect
#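 Compounds were pin-transferred onto Tsg101 binding domain (10 uM final) in HEPES pH 7.5 buffer, then FITC-PTAP peptide was added at 50 nM final. After 20 min at RT, polarization reported peptide displacement across a qHTS concentration series.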
# VDR inhibitor: vitamin D3 receptor (human) inhibition; P11473; VDR-SRC2-3 peptide fluorescence polarization, 2 h; Potency, µM, for inactives: max response, negative = inhibition, most hits filed as inhibitors; 400,000 compounds, 0.93% hits; also: % is scaled to controls: 0 for no effect and ±100 for the full control effect
#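 FP read-out; VDR + SRC2-3 coactivator peptide; 23 nl compound by pintool; 2 h RT incubation; reagents held at 4 deg C, protected from light.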
# KAT2A inh: GCN5L2 (KAT2A) acetyltransferase inhibition. Potency, µM (highest dose often 58.9 µM), for inactives: at the top dose activity change, negative = inhibition, usual class: inhibitors. Q92830. GCN5L2 HAT assay, ThioGlo1 CoA-SH fluorescence. 390,000 compounds, 0.21% hits; also: % is scaled to controls: 0 for no effect and ±100 for the full control effect
#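 GCN5L2 (20nM final) in 50mM HEPES, 0.1mM EDTA pH 7.5, 0.01% Tween-20 was preincubated 15 min at room temperature with compound, then given ThioGlo1 (50uM), H3(1-25) peptide (75uM) and acetyl-CoA (70uM); CoA-thiol fluorescence (Ex340/Em540) was read at 0 and 20 min.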
# USP1-UAF1 inh: blocks the human USP1/UAF1 deubiquitinase complex; O94782; recombinant USP1/UAF1, Ub-Rhodamine cleavage fluorescence; Potency, µM (highest dose often 57.1 µM), for inactives: top-dose activity change, negative = inhibition, usual class: inhibitors; 390,000 compounds, 0.23% hits; AID 743255; also: % is scaled to controls: 0 for no effect and ±100 for the full control effect; nearly all actives have a fitted effect of over 60% in size
# Target sequence (O94782 whole entry, looked up): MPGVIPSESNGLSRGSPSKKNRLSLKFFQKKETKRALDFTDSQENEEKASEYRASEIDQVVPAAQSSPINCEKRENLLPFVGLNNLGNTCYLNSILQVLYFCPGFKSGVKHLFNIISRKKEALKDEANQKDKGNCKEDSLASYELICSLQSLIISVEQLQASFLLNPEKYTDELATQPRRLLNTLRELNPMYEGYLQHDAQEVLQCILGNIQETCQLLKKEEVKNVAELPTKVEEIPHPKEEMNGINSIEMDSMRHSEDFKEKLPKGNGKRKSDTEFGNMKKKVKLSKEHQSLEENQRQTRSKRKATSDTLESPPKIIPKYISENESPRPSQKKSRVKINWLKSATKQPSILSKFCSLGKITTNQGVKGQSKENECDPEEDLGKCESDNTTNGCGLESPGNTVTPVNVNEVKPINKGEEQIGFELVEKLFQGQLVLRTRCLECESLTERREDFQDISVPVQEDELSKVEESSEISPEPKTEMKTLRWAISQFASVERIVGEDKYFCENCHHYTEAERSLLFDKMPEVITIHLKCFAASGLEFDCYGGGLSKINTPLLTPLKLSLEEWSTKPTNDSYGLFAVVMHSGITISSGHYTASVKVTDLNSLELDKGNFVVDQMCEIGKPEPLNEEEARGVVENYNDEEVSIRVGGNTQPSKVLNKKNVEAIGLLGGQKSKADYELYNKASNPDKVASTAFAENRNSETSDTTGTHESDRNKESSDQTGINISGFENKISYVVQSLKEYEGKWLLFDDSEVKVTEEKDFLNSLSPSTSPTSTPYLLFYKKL
#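 Step one: compound is pinned into 1nM USP1/UAF1 in HEPES pH 7.8 buffer with TCEP. Step two: 15 min room-temperature incubation. Step three: Ub-Rho (150nM final) starts cleavage, tracked by fluorescence over six one-minute reads.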
# PLK1 PBD block: inhibitors of human PLK1 polo-box domain binding; 360,000 compounds, 2.8% hits; Potency, µM, for inactives: max response, negative = inhibition, usual class: inhibitors; Plk1 PBD binding of FITC phosphopeptide, fluorescence polarization; also: series mostly up to about 57 µM; % is scaled to controls: 0 for no effect and ±100 for the full control effect; nearly all actives have a fitted effect of over 65% in size
# Active calls of the source: *; u = inconclusive; x = not tested or not shown; ! = repeats disagree; [ ] = remark or other dose. Rows were chosen to be rich in hits. Some 3% of all compounds tested hit in one or more screens of this group. Unless noted, calls follow the shape of the dose curve; as a rule, active = well fitted curve in the direction sought with a large enough effect; inconclusive = small, poorly fitted or top-dose-only effect, or another doubt; inactive = no such curve, though single readings can be large; an effect the other way counts as inactive or inconclusive. Potency is read from the fitted curve at half-maximal effect.
SMILES,PTAP TSG101 blk,VDR inhibitor,KAT2A inh,USP1-UAF1 inh,PLK1 PBD block
Cc1ccc(N2C(=O)NC(=O)/C(=C/C=C/c3ccco3)C2=O)cc1,0%,25µM*,22%,-1%,u
C[C@]1(C(=O)O)CCC[C@]2(C)c3cc(O)ccc3CC[C@@H]12,x,-25%,-9%,x,x
O=C(O)CCC(CP(=O)(O)O)C(=O)O (configuration not stated),x,22%,0%,x,x
CCCCC/C=C\C/C=C\C/C=C\C/C=C\CCCC(=O)N[C@H](C)CO,x,35µM*!,4%,x,x
CN1C(=O)C(=Cc2ccc(N3CCOCC3)o2)C(=O)N(C)C1=O,u,0%,-2%,u,106%
N[C@]1(C(=O)O)CC[C@@H](C(=O)O)C1 (racemic),x,1%,5%,x,x
Fc1ccccc1N1CCN(Cc2c(F)cccc2F)CC1,0%,-7%,-4%,-11%,-11%
CC(=O)N1CC[N+](C)(C)CC1,x,1%,20µM*,x,x
CC(=O)[C@@H]1CC[C@H]2[C@@H]3CC[C@@H]4CC(=O)CC[C@]4(C)[C@H]3CC[C@]12C,x,50µM*,-16%,x,x
C=C1CCN([C@@H](Cc2ccccc2)C(=O)Nc2ccc(OC)cc2)S(=O)(=O)c2ccccc21,-6%,-2%,x,-29%,u
C[N+](C)(C)Cc1ccccc1,2%,0%,-1%,-22%,-3%
COc1ccc(C[C@@H]2NC[C@H](O)[C@@H]2OC(C)=O)cc1,x,0%,5%[21.4 µM],x,x
CCCCCCCCCCCC[N+](C)(C)CCOc1ccccc1,x,32%,3%,x,x
CCCCC/C=C\C/C=C\CCCCCCCC(=O)NCCO,x,u,3%,x,x
O=c1cc(C(F)(F)F)c2cc3c4c(c2o1)CCCN4CCC3,u,-11%,-1%[0.501 µM],375%,1.2µM*
O=C1NC(=S)NC(=O)C12C(c1ccccc1)NC(=S)NC2c1ccccc1 (configuration not stated),-1%,u,-1%,u,-15%
NC(=O)O,x,9%,-17%,x,x
O=C1NC(=S)NC(=O)C1c1ccccc1,-6%,u,x,-1%,24µM*
O=C1C=CC(=O)c2c1ccc1c2ccc2ccccc21,x,3.2µM*,-23%[21.4 µM],x,x
O=C(/C=C\c1ccc(Cl)cc1)N[C@@]12CCC(=O)[C@@H]3Oc4c(O)ccc5c4[C@@]31CCN(CC1CC1)[C@@H]2C5,x,13%,-17%,x,x
N[C@H](CCP(=O)(O)O)C(=O)O,x,-2%,-8%,x,x
O=C1NC(=S)NC(=O)C1=Cc1ccc(OCc2ccccc2)cc1,-3%,40µM*,x,u,2.7µM*
N/C(=N\N=C/c1ccc(-c2ccc(O)c(C(=O)O)c2)o1)N[N+](=O)[O-],-11%,-9%,u,-18%,11µM*
CC(C)c1ccc(N2C(=O)NC(=O)/C(=C/C=C/c3ccco3)C2=O)cc1,7%,-13%,u,-15%,0.67µM*
O=C(O)COc1ccc(/C=C2/SC(=S)N(Cc3ccccc3)C2=O)cc1,-3%,u,u,u,u
SMILES,PTAP TSG101 blk,VDR inhibitor,KAT2A inh,USP1-UAF1 inh,PLK1 PBD block
Cc1cc(C)cc(-n2c(O)c(C=Nc3ccc(N4CCOCC4)cc3)c(=O)[nH]c2=S)c1,u,-8%,-1%,-21%,-11%
O=C1C(Cl)=C(N2CCOCC2)C(=O)N1c1ccccc1F,3%,14µM*,-4%,-22%,-13%
C=C(C)[C@]12C[C@@H](C)[C@@]34OC(Cc5ccccc5)(O[C@@H]1[C@@H]3C=C(COC(=O)Cc1cc(I)c(O)c(OC)c1)C[C@]1(O)C(=O)C(C)=C[C@@H]41)O2,x,0%,u,x,x
CCOC(=O)[C@]12Cc3cc(Cl)ccc3[C@H]1N(C(C)C)C(=O)c1ccccc12,x,x,x,x,9.5µM*
CC1=C(O)C(=O)C=C2C1=CC=C1C2(C)CCC2(C)C3CC(C)(C(=O)O)CCC3(C)CCC12C (configuration not stated),-4%,28µM*,x,-21%,2.1µM*
N#CC(C#N)=NNc1ccc(OC(F)(F)F)cc1,x,0.89µM*,u,x,x
C=C1C([C@@]2(C)C(OC(C)=O)CC(=O)O[C@@](C)(COC(C)=O)C2CC(=O)OC)C(OC=O)C(OC(=O)C(OC(C)=O)C(C)CC)[C@]2(C)C(c3ccoc3)CC(=O)C12O (some centres not stated),x,0%,-7%,x,x
CCNc1nc(Cl)nc(NCC)n1,x,3%,28µM*,x,x
CCOP(=S)(OCC)Oc1nc(Cl)c(Cl)cc1Cl,0%,32µM*,u,-30%,30µM*
CCC(Sc1ccccc1)C(=O)OC1CC2CCC(C1)N2C (configuration not stated),x,-1%,-8%,x,x
CCCc1[nH]nc2c1C(CCC)C(C#N)=C(N)O2 (configuration not stated),2%,u,-4%,-8%,-10%
CCOC(=O)[C@]12Cc3cc(OC)ccc3[C@H]1N(C1CCCCC1)C(=O)c1ccccc12,x,x,x,x,3µM*
CCCCC/C=C\C/C=C\C/C=C\C/C=C\CCCC(=O)OC(CO)CO,x,35µM*!,u,x,x
CCOC(=O)[C@]12Cc3cc(C)ccc3[C@H]1N(C)C(=O)c1cc(OC)ccc12,x,x,x,x,6.7µM*
CCCc1[nH]nc2c1C(c1ccc(OC)c(Cn3nnc4ccccc43)c1)C(C#N)=C(N)O2 (configuration not stated),-2%,u,x,-20%,12µM*
Cc1nn(C)c(C)c1-c1cccc2c1CCC(N(C)C)C2 (configuration not stated),x,11%,25%,x,x
Cc1c(O)c(O)cc2c1CC=C1[C@]3(C)CC[C@]4(C)CC[C@@](C)(C(=O)O)CC4[C@]3(C)CC[C@]12C (some centres not stated),x,u,-17%,x,x
CN1C(=O)NC(=O)/C(=C\c2ccc([N+](=O)[O-])o2)C1=O,-7%,u,-2%,u,2.7µM*
O=C(c1cn(Cc2ccccc2)c2ccccc12)C1CC1,-1%,u,-10%,-14%,27µM*
CCOC(=O)[C@]12Cc3cc(Cl)ccc3[C@H]1N(CC(=O)OC)C(=O)c1ccccc12,x,x,x,x,4.2µM*
O=c1[nH]c(=S)n(-c2ccc(Br)cc2)c(O)c1C=Nc1ccc(N2CCOCC2)cc1,u,u,2%,32µM*,u
Cc1noc(C)c1C(=O)N1CCC2(CCCN(CC(C)C)C2)CC1,x,9%,13%,x,x
Fc1ccc(C(OCCN2CCN(C/C=C/c3ccccc3)CC2)c2ccc(F)cc2)cc1,x,-17%,-18%,x,x
